S aureus helic: blocks Staphylococcus aureus DNA helicase; actives 0.05% (n = 120,000); inhibition, % (concentration not given with the values); purified S. aureus helicase, fluorescence unwinding assay; AID 485395; in the data active = inhibition above about 25%, passing the limit was not always enough;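 note: 0% = mean of negative control wells and 100% = mean of positive control wells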
Sa growth inh: S. aureus growth inhibition. S. aureus RN4220 growth, OD600, 20 h, 42 °C; hits give low values. relative growth, % (test concentration not listed). actives 0.53% (n = 170,000);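 active = relative growth at most 50% at the other temperature and 20+ points below 30 °C, or under 10% at both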
Starred values were filed as active, the others as inactive; x = no result shown. Hits are enriched below; roughly 0.52% of the tested compounds scored in any of these assays.

SMILES	S aureus helic	Sa growth inh
CC[C@H]1OC(=O)C[C@@H](O)[C@H](C)[C@@H](O[C@@H]2O[C@H](C)[C@@H](O[C@H]3C[C@@](C)(O)[C@@H](O)[C@H](C)O3)[C@H](N(C)C)[C@H]2O)[C@@H](CC=O)C[C@@H](C)C(=O)/C=C/C(C)=C/[C@@H]1CO[C@@H]1O[C@H](C)[C@@H](O)[C@@H](OC)[C@H]1OC	x	-0.2*
Cc1c(C(=O)Oc2cc(Cl)cc(Cl)c2)n(C)oc1=O	x	105.5
CCn1c(O)c(N=NS(=O)(=O)c2ccc(C)cc2)c2cc(Cl)ccc21	13.0	0.8*
Cc1ccc(Cc2c(C)nc3c(-c4ccccc4)c(C)[nH]n3c2=O)cc1	x	108.2
Cc1cc(Br)ccc1NC(=O)c1ccccn1	6.0	106.4
O=S(=O)(c1ccccc1)c1nc(-c2ccc(F)cc2)oc1NCc1ccccc1	x	120.6
CCc1ccc(OCC(=O)c2c(O)c3ccccc3oc2=O)cc1	32.0	4.4*
CCCCOc1ccc(C(=O)OCC2CCCN3CCCCC23)cc1OC (configuration not stated)	13.0	42.9*
Cn1/c(=N/N=C2\CC3CC=CC23)sc2ccccc21 (configuration not stated)	11.0	120.9
N#Cc1c(Cl)nc(Cl)c(Cl)c1Cl	-3.0	66.1
Cn1nnnc1SCCC(=O)Nc1ccccc1	2.0	92.0
CCC(C)S(=O)(=O)c1oc(-c2cccs2)nc1S(=O)(=O)c1ccccc1 (configuration not stated)	x	3.7*
CCN(CC)CCSc1nc(O)c(C2CCCCC2)c(=O)[nH]1	12.0	89.5
Cc1nn(-c2ccc(N3CCCCC3)nn2)c(C)c1CCC(=O)NCc1ccc(OC(C)C)cc1	x	98.4
CCCc1cc(=O)[nH]c(SCC(=O)N(CC(C)C)C2CCS(=O)(=O)C2)n1 (configuration not stated)	-5.0	80.0
Cc1ccc(Cn2c(=O)n(-c3ccc(C)c(C)c3)c(=O)c3c(C)c(C)sc32)cc1	x	93.2
Cc1ccc(CN(C)Cc2cc(=O)oc3cc4c(cc23)CCC4)o1	7.0	70.8
Cc1cc(C=Nc2ccccc2)c(C)n1-c1ccccc1	2.0	85.3
C[n+]1ccc(/C=C/c2ccccc2F)c2ccccc21	25.0	6.9
c1ccc(-c2cccc(-c3ccccn3)n2)nc1	12.0	2.4*
CCOc1ccccc1NC(=O)C(=O)NCCc1sc2nc(-c3ccc(OC)cc3)nn2c1C	x	127.6
S=c1n(CN2CCCC2)nc2sc3ccccc3n12	0.0	38.6*
COC(=O)c1ccc(O)c(Sc2cc(C(=O)OC)ccc2O)c1	3.0	1.9*
Cc1nccn1CC(=O)N1c2ccccc2Sc2ccccc21	6.0	-0.3*
CCOc1ccc(NC(=O)c2oc3ccccc3c2NC(=O)COC)cc1	-1.0	98.1
SMILES	S aureus helic	Sa growth inh
N#Cc1ccc(S(=O)(=O)N2CCN(S(=O)(=O)c3cccs3)CC2)cc1	6.0	92.4
c1cncc(-c2nc(-c3ccco3)cs2)c1	-16.0	99.8
Cc1ccc(-n2sc3ccccc3c2=O)cc1	2.0	1.1*
Cc1cc(C)n2nc(CNC(=O)c3cccc(N(C)C)c3)nc2n1	x	102.2
Cc1ccc(C(=O)CC(c2ccccc2)C(C#N)C#N)cc1 (configuration not stated)	-9.0	47.6*
Cn1nnnc1SCC1=C(C(=O)O)N2C(=O)C(NC(=O)C(OC=O)c3ccccc3)C2SC1 (configuration not stated)	x	-0.7*
CCCc1cc(O)c2c(C)cc(=O)oc2c1	5.0	5.2*
CC(=O)Nc1ccccc1NC(=O)C(C)C	9.0	101.9
CC1COC2=C(N3CCN(C)CC3)C(F)=CC3C(=O)C(C(=O)O)=CN1C23 (configuration not stated)	-3.0	-0.5*
O=C(Nc1cccc(Cl)c1)c1c(NC(=O)C(F)(F)F)sc2c1CCCC2	x	-1.2*
CC(=O)Oc1ccc(C2OC(=O)c3ccccc3N2C(C)=O)cc1 (configuration not stated)	6.0	84.0
N#CCCN/N=C/c1ccc(-c2ccc(SC(F)F)cc2)o1	-11.0	48.4*
COc1ccc(NC(=O)COC(=O)C2CC(=O)N(Cc3ccc(C)cc3)C2)cc1 (configuration not stated)	15.0	99.4
O=C(O)C1=C(CSc2nnnn2CS(=O)(=O)O)CS[C@@H]2C(NC(=O)[C@H](O)c3ccccc3)C(=O)N12 (some centres not stated)	x	-0.7*
CCOC(=O)CCn1cc(F)c(=O)[nH]c1=O	8.0	94.8
Brc1ccc2nc(CSc3nnc4ccccn34)cn2c1	6.0	109.0
CCOC(=O)CN1c2ccccc2NC(=O)CC1C (configuration not stated)	14.0	94.8
COc1ccc(-c2ccnc(SC)n2)cc1	x	128.9
O=C(CCN1N=C(c2ccccc2)CCC1=O)NCc1ccccc1Cl	13.0	108.3
COc1ccc(C(=O)N(Cc2ccco2)Cc2ccccc2F)cc1Cl	x	99.6
N#CC(C#N)=C(Nc1ccccc1Cl)SCc1cccc(F)c1	1.0	0.1*
CCn1cc(C(=O)O)c(=O)c2cc3c(cc21)OCO3	x	98.1
COc1ccc(-c2nsc(NC(=O)C(C)Oc3ccc(Cl)c(C)c3)n2)cc1 (configuration not stated)	x	83.5
Cc1nccc(-c2cccc(NN=C(C#N)C#N)c2)n1	20.0	-0.4*
CN(c1ccc(C(=O)NCc2cccnc2)cc1)S(C)(=O)=O	14.0	108.6
SMILES	S aureus helic	Sa growth inh
Cc1cc(C(=O)Nc2ccc(Cl)cc2)c2c(C)nn(-c3ccccc3)c2n1	x	105.5
COc1ccc(OCC(O)Cn2c(=N)n(CCN3CCCCC3)c3ccccc32)cc1 (configuration not stated)	x	118.5
Cc1cc(-c2ccco2)n(CC(=O)NCCN(C)C)n1	-14.0	103.0
COc1ccc(C(=O)Nc2c(O)c3ccccc3oc2=O)cc1OC	-3.0	98.1
Cc1nc(C(=O)Nc2ccccc2)sc1C(=O)Nc1ccccc1	x	96.5
CN(C)c1ncnc2sc3c(c12)CCCC3	2.0	105.3
CCOC(=O)N1CCN(CCC(=O)c2ccc(Br)cc2)CC1	7.0	-1.7*
CCN1/C(=C\C=C2\C(=O)N(C)C(=S)N2C)Sc2ccccc21	-3.0	80.5
O=C(NCCSc1nnnn1-c1ccccc1)C(c1ccccc1)c1ccccc1	-4.0	103.8
CCOC(NC(=O)Nc1ccc(Br)cc1)(C(F)(F)F)C(F)(F)F	x	-0.7*
CCN(CC)C(=O)Oc1ccccc1	9.0	113.6
NC[C@H]1O[C@H](OC2[C@@H](N)C[C@@H](N)[C@H](O[C@H]3O[C@H](CO)[C@@H](O)[C@H](N)[C@H]3O)[C@H]2O)[C@H](O)[C@@H](O)[C@@H]1O (some centres not stated)	x	99.4
COc1cc(Cl)c(C)cc1NC(=O)COCc1cc(-c2ccco2)on1	9.0	84.0
O=C1OCc2cc(-n3cnnn3)ccc21	-3.0	80.0
CCOc1cc(/C=C2/SC(=S)N(C(CC)C(=O)O)C2=O)ccc1O (configuration not stated)	-2.0	79.8
Fc1cc(Br)ccc1N=Cc1ccncc1	1.0	129.6
CC(CNC(=O)CN1C(=O)c2cccnc2Oc2ccc(Cl)cc21)c1ccccc1 (configuration not stated)	x	112.9
CCCN(CCC)Cn1nc(-c2ccc3c(c2)OCO3)oc1=S	12.0	38.8*

From PubChem
